From the supplement of paper PMC11732987, “Enantioselective OTUD7B fragment discovery through chemoproteomics screening and high-throughput optimisation” (Communications Chemistry, 2025)

Legend:
Assay in all cases: log2 ratio of Biotin-Ahx-Ub-VS probe labelling (fragment/DMSO); higher = less target engagement (more negative = stronger competition), active = hit call of the paper (q ≤ 0.05, log2 ratio ≤ -1)
Conditions in all cases: compound concentration: 200 uM; treatment time: 3 h
[1] = target: T1, USP42 (UniProt Q9H9J4)
T1 sequence (whole entry): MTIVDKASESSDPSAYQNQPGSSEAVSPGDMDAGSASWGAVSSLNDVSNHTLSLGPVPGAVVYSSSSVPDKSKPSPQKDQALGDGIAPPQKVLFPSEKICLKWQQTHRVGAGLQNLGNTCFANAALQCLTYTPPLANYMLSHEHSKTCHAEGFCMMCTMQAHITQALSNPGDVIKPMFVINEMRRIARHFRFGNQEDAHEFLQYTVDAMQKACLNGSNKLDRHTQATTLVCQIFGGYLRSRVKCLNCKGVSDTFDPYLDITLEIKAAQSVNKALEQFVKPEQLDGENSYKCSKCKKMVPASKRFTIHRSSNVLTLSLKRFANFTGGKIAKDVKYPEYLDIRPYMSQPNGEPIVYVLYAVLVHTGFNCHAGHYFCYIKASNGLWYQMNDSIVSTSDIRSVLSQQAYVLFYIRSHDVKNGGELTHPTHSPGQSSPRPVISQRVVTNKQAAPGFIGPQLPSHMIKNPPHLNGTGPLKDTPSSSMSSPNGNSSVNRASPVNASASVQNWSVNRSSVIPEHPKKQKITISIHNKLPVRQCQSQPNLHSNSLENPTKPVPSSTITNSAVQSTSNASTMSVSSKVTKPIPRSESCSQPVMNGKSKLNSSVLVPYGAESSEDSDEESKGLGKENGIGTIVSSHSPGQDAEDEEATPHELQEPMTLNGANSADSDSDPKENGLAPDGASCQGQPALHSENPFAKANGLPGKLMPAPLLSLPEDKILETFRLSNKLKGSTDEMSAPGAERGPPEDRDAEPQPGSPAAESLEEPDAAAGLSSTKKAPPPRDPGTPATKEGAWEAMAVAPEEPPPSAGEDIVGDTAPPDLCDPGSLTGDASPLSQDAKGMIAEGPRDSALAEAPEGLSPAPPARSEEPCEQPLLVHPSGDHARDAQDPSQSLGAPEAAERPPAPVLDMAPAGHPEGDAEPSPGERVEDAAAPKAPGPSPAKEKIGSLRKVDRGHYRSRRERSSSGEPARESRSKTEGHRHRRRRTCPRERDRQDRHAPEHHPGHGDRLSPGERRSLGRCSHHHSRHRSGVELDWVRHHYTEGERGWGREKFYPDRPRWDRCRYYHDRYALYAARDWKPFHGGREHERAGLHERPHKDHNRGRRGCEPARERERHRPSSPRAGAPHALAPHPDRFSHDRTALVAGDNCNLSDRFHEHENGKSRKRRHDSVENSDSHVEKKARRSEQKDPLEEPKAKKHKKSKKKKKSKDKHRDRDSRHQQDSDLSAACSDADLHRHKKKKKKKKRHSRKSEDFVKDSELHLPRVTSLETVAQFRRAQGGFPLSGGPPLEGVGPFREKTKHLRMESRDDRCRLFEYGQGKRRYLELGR
Method in brief: (§1)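 Global-median-normalised Spectronaut label-free quantities were compared by unpaired t-test, and values are average log2 ratios of fragment over vehicle. Only proteins with ≥2 unique peptides were used. HEK293T lysate (495 µg per sample) was treated in triplicate with fragment at 200 µM or vehicle for 3 h and then with Biotin-Ahx-Ub-VS at 0.5 µM final for 1 h. Labelled DUBs were then NeutrAvidin-enriched, digested with LysC and trypsin, and run by diaPASEF LC-MS/MS.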

[2] = target: USP46 (UniProt P62068)
Method in brief: as §1

[3] = target: T2, USP47 (UniProt Q96K76)
T2 sequence (whole entry): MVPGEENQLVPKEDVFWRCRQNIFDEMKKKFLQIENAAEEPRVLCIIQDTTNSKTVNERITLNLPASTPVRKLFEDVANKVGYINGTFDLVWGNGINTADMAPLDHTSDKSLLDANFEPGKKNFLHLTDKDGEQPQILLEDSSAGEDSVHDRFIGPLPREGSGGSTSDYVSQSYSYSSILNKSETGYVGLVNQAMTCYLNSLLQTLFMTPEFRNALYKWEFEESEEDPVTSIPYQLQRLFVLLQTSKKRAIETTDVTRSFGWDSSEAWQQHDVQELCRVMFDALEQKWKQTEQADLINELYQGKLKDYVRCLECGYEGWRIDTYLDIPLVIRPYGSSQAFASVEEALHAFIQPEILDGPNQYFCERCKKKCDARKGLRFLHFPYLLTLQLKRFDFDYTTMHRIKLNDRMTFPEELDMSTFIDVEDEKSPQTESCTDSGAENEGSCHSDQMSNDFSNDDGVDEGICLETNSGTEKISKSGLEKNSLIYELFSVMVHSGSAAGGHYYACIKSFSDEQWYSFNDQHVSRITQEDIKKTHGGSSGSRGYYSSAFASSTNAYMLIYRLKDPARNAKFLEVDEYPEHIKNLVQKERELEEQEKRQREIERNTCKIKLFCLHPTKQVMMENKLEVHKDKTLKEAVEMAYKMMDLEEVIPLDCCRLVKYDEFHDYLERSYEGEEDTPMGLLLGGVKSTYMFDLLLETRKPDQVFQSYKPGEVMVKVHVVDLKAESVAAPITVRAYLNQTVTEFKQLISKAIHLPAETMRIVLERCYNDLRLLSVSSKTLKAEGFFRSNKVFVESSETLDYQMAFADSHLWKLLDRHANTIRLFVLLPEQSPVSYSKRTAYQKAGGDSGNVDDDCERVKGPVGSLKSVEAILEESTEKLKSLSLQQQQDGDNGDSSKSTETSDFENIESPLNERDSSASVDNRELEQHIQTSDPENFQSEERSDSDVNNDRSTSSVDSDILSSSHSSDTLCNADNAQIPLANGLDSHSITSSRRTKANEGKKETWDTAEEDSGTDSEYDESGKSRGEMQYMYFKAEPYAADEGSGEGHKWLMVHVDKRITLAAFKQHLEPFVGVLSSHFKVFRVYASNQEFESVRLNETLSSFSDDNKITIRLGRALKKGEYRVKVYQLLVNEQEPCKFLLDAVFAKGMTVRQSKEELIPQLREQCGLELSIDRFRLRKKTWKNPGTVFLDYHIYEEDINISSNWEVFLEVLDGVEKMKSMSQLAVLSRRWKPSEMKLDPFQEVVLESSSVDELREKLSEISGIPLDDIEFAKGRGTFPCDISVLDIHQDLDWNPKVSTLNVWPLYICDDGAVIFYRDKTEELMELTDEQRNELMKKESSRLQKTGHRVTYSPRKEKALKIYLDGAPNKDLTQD
Method in brief: as §1

[4] = target: T3, USP48 (UniProt Q86UV5)
T3 sequence (whole entry): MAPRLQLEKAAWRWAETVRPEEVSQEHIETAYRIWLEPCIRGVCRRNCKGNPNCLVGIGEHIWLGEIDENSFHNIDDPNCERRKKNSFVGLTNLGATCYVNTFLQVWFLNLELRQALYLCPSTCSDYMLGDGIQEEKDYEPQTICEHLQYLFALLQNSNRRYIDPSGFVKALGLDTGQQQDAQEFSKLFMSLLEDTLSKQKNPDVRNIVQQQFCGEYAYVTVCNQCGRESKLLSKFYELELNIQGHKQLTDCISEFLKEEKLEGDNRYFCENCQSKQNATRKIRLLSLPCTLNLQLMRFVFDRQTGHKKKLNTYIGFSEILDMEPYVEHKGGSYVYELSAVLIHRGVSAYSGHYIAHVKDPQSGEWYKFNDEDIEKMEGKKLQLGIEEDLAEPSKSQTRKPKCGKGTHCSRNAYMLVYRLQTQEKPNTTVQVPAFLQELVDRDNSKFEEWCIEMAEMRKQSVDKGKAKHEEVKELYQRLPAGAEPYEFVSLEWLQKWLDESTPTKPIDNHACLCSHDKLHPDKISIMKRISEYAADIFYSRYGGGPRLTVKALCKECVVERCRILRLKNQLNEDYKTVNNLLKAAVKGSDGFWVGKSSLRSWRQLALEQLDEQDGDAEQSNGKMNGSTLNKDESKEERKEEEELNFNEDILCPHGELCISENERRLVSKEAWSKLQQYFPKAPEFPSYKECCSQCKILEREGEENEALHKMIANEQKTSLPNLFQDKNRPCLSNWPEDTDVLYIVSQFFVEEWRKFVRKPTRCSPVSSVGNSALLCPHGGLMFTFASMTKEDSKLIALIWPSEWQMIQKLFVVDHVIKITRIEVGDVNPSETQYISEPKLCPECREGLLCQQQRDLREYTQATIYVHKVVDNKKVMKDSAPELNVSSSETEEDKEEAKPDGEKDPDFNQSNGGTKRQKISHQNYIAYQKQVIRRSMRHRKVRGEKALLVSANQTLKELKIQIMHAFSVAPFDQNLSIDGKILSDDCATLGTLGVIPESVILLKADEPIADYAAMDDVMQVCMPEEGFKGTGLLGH
Method in brief: as §1

[5] = target: T4, USP5 (UniProt P45974)
T4 sequence (whole entry): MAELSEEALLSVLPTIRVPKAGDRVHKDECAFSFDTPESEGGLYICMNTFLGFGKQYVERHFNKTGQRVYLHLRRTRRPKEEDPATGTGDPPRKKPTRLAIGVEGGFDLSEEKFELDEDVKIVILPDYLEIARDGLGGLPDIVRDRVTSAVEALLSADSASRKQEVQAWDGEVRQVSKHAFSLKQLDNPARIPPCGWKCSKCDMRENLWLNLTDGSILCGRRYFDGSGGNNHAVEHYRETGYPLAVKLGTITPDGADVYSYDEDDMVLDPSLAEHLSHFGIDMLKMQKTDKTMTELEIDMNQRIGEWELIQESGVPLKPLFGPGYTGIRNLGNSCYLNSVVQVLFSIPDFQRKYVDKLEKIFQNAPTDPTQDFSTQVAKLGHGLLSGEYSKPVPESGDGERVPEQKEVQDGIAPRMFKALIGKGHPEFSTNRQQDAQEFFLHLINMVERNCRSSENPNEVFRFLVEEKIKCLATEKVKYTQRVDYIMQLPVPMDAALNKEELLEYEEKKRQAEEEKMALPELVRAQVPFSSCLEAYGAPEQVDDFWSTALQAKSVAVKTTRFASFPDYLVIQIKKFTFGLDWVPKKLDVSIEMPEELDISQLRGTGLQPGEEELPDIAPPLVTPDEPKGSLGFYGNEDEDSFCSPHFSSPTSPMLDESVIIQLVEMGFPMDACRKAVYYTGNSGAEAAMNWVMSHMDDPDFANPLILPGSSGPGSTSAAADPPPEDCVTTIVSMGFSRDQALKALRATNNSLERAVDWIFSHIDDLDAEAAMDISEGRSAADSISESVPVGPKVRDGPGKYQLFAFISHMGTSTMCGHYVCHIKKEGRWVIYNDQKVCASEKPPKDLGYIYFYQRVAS
Method in brief: as §1

[6] = target: USP54 (UniProt Q70EL1)
Method in brief: as §1

[7] = target: USP7 (UniProt Q93009)
Method in brief: as §1

[8] = target: T5, USP8 (UniProt P40818)
T5 sequence (whole entry): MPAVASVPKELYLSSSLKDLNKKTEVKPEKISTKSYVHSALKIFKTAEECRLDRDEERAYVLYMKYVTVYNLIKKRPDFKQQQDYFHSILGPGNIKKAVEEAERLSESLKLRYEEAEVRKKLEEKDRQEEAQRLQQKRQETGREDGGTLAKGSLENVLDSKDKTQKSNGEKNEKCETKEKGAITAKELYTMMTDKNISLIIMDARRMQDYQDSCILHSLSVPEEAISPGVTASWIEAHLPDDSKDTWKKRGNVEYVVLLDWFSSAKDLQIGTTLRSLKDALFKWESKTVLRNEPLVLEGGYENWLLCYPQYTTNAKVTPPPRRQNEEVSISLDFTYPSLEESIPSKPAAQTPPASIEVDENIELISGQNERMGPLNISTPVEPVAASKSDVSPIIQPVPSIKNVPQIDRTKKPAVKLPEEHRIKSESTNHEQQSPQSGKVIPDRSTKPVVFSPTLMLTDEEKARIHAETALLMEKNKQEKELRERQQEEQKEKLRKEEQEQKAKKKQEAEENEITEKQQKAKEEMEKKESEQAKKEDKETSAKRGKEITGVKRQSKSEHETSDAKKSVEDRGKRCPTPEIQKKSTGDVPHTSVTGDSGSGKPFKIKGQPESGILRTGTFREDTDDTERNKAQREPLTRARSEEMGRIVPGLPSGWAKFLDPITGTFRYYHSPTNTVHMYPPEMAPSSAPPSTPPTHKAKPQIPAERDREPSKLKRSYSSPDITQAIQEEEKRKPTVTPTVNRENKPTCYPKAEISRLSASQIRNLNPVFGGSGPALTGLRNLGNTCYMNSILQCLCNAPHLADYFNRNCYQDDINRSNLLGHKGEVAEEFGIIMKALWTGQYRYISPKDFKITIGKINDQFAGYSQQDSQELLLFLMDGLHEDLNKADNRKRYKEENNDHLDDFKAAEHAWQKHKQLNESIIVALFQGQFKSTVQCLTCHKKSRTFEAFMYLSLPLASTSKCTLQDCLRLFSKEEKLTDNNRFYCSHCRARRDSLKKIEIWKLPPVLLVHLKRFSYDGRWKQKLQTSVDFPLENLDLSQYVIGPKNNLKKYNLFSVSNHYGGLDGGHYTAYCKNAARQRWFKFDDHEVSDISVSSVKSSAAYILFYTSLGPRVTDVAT
Method in brief: as §1

[9] = target: USP9X (UniProt Q93008)
Method in brief: as §1

[10] = target: UniProt O00487
Method in brief: as §1

Measured: log2 ratio of Biotin-Ahx-Ub-VS probe labelling

Sequence of USP54 (Q70EL1 whole entry): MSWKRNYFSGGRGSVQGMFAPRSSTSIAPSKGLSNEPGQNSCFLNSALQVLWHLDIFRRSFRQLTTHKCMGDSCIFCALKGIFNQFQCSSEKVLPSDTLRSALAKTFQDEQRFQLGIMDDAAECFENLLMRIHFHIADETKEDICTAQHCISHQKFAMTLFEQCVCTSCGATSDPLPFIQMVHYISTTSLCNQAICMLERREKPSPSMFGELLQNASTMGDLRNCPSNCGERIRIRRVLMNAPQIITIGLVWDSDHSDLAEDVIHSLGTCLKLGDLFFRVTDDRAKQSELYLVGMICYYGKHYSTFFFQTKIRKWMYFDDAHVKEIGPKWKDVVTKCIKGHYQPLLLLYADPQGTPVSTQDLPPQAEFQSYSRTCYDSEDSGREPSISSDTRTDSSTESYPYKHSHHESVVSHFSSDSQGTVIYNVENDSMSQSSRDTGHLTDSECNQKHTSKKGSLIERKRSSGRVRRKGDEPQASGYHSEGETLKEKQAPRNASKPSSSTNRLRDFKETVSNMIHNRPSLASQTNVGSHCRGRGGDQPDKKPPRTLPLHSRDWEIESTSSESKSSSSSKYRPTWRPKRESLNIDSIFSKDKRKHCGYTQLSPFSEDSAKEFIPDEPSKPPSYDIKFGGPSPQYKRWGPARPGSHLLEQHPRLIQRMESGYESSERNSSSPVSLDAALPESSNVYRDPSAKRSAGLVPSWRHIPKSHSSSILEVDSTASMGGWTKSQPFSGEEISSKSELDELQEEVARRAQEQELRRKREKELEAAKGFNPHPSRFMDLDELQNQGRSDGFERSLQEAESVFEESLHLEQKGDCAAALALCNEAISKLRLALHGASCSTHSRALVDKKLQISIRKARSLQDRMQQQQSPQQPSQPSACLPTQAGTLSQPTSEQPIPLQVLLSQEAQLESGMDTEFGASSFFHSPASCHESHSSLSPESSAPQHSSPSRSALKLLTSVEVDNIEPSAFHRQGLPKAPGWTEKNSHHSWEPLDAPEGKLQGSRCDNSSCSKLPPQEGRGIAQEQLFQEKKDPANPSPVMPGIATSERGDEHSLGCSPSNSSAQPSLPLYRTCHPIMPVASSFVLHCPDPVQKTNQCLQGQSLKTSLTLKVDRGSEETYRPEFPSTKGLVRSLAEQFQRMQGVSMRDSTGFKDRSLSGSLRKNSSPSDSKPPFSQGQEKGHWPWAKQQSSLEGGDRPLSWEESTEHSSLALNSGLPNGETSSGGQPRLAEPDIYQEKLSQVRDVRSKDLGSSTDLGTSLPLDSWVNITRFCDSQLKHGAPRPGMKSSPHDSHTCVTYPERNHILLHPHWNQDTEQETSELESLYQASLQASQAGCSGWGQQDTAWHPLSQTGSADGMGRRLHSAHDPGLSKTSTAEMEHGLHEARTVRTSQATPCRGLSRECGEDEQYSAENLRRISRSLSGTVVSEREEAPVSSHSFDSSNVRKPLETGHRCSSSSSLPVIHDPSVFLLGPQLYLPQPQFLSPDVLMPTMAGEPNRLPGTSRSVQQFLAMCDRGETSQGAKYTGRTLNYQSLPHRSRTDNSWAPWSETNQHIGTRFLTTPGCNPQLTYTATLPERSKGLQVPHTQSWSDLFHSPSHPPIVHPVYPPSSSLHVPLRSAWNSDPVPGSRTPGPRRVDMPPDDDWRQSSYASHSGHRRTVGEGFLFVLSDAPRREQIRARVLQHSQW
Sequence of UniProt O00487 (O00487 whole entry): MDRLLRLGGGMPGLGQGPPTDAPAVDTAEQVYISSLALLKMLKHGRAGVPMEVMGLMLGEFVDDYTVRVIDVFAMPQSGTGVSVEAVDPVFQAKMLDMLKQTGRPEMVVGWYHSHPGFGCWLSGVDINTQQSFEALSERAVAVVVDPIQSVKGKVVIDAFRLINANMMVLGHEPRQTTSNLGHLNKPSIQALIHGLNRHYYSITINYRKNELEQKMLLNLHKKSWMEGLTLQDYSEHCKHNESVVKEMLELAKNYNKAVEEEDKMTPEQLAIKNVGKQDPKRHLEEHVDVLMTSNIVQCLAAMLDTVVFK
Sequence of USP9X (Q93008 whole entry): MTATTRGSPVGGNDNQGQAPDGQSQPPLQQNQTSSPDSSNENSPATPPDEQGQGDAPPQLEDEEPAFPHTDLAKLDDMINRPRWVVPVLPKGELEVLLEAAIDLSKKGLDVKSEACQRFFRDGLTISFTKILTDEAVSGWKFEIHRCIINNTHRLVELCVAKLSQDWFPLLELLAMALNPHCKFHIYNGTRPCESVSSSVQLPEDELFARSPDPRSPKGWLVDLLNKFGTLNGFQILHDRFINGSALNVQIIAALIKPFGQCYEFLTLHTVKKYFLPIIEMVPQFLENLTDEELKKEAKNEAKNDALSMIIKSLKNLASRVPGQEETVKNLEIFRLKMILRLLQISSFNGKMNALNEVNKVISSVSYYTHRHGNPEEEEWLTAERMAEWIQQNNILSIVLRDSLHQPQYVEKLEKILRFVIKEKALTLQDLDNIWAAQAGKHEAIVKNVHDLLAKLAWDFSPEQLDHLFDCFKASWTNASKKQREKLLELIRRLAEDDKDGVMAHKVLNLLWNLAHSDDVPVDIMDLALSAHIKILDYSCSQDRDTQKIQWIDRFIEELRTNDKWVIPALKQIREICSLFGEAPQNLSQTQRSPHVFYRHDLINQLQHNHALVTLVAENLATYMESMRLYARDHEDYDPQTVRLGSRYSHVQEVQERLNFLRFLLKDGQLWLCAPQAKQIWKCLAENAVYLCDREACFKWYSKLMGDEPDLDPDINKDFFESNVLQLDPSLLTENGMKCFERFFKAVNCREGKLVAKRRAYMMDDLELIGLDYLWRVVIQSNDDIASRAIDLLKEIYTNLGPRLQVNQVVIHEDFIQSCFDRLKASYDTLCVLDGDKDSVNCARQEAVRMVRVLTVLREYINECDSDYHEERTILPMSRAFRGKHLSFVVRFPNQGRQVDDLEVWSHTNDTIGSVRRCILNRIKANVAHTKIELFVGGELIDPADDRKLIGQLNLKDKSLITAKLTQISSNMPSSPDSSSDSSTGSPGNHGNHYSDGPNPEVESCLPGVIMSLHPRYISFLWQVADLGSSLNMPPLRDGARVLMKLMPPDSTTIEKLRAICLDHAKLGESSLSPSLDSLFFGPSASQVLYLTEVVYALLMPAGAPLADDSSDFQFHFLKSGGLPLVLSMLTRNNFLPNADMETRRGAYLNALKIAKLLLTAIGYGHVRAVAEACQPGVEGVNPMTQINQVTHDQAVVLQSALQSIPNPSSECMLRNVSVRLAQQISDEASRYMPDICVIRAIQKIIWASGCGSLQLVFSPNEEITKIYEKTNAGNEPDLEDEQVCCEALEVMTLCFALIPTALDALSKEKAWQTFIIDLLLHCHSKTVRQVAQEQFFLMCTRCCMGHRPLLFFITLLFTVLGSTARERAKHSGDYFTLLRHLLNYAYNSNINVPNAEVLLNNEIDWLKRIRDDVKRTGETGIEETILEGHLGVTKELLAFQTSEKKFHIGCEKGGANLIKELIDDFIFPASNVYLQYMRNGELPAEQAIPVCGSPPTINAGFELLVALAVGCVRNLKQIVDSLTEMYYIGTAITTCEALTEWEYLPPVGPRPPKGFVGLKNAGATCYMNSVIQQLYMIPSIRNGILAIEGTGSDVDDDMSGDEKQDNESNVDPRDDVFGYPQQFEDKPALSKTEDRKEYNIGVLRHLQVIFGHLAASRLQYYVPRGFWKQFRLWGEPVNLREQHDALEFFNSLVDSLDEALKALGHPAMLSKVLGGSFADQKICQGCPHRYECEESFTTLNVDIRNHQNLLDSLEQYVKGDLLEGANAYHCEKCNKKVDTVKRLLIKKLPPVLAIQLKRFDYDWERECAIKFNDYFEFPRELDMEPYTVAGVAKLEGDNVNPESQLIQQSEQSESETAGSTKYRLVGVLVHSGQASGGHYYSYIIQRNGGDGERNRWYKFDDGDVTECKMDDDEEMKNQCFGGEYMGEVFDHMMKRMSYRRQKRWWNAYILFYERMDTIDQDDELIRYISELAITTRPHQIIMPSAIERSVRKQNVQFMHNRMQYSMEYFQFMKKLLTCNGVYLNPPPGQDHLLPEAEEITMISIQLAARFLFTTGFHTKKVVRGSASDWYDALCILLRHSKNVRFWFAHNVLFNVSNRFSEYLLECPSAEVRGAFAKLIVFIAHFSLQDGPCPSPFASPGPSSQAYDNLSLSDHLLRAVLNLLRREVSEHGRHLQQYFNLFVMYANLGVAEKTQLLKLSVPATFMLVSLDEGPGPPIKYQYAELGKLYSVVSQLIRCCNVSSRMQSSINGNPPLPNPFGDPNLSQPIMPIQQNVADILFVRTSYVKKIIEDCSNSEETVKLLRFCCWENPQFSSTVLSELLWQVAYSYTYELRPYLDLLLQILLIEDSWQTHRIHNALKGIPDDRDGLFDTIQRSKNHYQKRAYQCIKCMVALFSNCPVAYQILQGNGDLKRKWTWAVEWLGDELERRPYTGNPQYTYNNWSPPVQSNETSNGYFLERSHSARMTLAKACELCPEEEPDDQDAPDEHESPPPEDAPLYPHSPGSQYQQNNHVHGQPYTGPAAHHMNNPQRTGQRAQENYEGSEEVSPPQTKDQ
Sequence of USP46 (P62068 whole entry): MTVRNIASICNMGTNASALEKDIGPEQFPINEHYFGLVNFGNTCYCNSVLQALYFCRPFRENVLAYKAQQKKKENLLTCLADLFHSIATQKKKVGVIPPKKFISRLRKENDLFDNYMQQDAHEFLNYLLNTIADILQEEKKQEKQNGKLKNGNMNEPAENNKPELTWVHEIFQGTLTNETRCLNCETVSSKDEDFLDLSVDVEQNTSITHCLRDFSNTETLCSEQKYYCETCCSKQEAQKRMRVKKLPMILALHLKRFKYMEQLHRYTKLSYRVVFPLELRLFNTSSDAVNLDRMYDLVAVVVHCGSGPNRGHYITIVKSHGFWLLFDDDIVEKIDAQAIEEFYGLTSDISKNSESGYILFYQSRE

CN(C(=O)CCl)c1nc2ccccc2s1
inactive: [1] 0.236 | [2] -0.305 | [3] -0.107 | [4] -0.574 | [5] -0.191 | [6] -0.996 | [7] -0.566 | [8] -0.0186 | [9] -0.325 | [10] -0.00105
